Here are results for 104 compounds from ChEMBL document CHEMBL4513216, “Probing the Open Global Health Chemical Diversity Library for Multistage-Active Starting Points for Next-Generation Antimalarials” (ACS Infect Dis, 2020).

The structures appear in SMILES notation. The whole screen tested about 68,000 compounds, of which about 2,700 (4%) showed an effect of 50% or more. The full list was thinned out, with strong results kept by preference.

The experiment has as its system Plasmodium berghei. The experiment is described as follows: Screen against P. berghei liver stage (PbLuc), transformed with Luciferase, at 2uM. The format is functional, HepG2. The conditions noted are these: tested at 2 uM.
As for `Cc1cccc(CN2CC[C@H]3[C@H]2CCN3Cc2cnn(C)c2)n1`, the INHIBITION was 46.68%.
Take `CCN(Cc1cccc2c1OCO2)C(=O)NCc1ccccn1`: the INHIBITION is given as -5.39%.
Regarding `NC1CCc2c(ccc(=O)n2CC2CC2)C1` (centres undefined), the INHIBITION is on record as 24.86%.
As to `COCc1nnc(C(=O)N2CCC(N3CCCCC3)CC2)o1`, the INHIBITION came to 57.89%.
In the case of `OC(CNCCn1cccn1)c1ccc(F)c(F)c1` (centres undefined) it was 21.91%.
As for `Cn1cc(-c2ncc3c(c2C(=O)O)CCN(Cc2ccco2)C3)cn1`, the INHIBITION turned out to be 2.26%.
With `CCNC(=O)CNC(=O)c1nc(C2CC2)n(-c2ccccc2Cl)n1`, the INHIBITION worked out at 13.01%.
For `c1cc(CCN2CCN(c3ccc4nncn4n3)CC2)ccn1`, the INHIBITION is recorded as -1.88%.
In the case of `O=C(Nc1cnn(CCN2CCOCC2)c1)c1ccccc1Cl`, the INHIBITION was determined as 28.33%.
On to `COc1ccc(C2=CCN(C(=O)C3CCCN(C(C)=O)C3)CC2)cc1` (centres undefined), for which the INHIBITION is recorded as 68.24%.
With `Cc1ccc(N2C[C@H]3CCC[C@@H](CN4CCOCC4)[C@H]3C2)nn1`, the INHIBITION came out at -7.49%.
In the case of `CN1CCN(CCOc2ccc(NC(=O)c3ccoc3)cc2)CC1` it was 6.78%; in that of `Cc1ncsc1CN1C[C@@H]2CN(Cc3cccnc3)CCO[C@@H]2C1`, 54.13%; in that of `CC(NC(=O)Cc1cccs1)(C(N)=O)c1cccc(Cl)c1` (centres undefined), -18.59%.
In the case of `O=C1N(CCc2ccccc2)CCCC12CCN(C(CO)CO)C2` (centres undefined) it was 57.92%; in that of `CC1=CCN(S(=O)(=O)c2cccc(C(=O)N3CCCN(C)CC3)c2)CC1`, 23.17%.
For the compound `O=C(NCCCN1CCOCC1)c1ccc(-n2ccc3ccccc32)s1`, the INHIBITION was found to be 28.31%.
As for `CCn1c(C)nnc1CN(C)C1CCN(Cc2c(C)noc2C)C1` (centres undefined), the figure is 4.72%; as for `COc1cc(Cl)ccc1C(=O)NCc1n[nH]c(C)n1`, 29.39%.
As for `CCc1cnc(CN(C(C)=O)C2CCN(CCc3cccs3)C2)o1` (centres undefined), the INHIBITION was -9.66%.
For the compound `CCCN1CCCN(C(=O)c2ccc(Oc3cccnc3)cc2)CC1`, the INHIBITION is 35.37%.
Consider `CC(C)C(C)(O)CNc1cccc(F)c1C#N` (centres undefined), for which the INHIBITION is given as 28.1%.
In the case of `CCN(Cc1ccncc1)CC1(O)CCN(C(=O)c2cnn(C)c2)C1` (centres undefined), the INHIBITION was 52.82%.
Consider `Cc1nn(C)cc1C1=NS(=O)(=O)N(C)C(C(=O)Nc2ccc(Cl)cc2)=C1`, for which the INHIBITION is given as -13.02%.
`CCOCC(=O)N1C[C@@H](O)[C@H](NC(C)=O)C1`: the INHIBITION is -24.98%.
Consider `Cc1cccc(CN2C(=O)C[C@H]3[C@@H]2CCN3Cc2cccs2)n1`, for which the INHIBITION amounted to 63.06%.
Consider `O=C(C1CCCN(C2CCOCC2)C1)N1Cc2ccccc2C1` (centres undefined), for which the INHIBITION is reported as -45.79%.
Regarding `O=C([C@@H]1CCCN1c1nccc(Nc2ccccc2)n1)N1CCCCC1`, the INHIBITION is listed as -16.43%.
For `CCc1nnc2n1CCN(C(=O)c1cc3c(F)cccc3[nH]1)C2`, the INHIBITION was 9.17%.
Take `CN1CC2(CCN(C(=O)c3ccc4c(=O)n(C)cnc4c3)C2)OC1=O` (centres undefined): the INHIBITION worked out at 52.03%.
As to `COCCN1C[C@H]2CN(Cc3cccc(OC)c3)CCN2C1=O`, the INHIBITION is listed as 36.44%.
`c1ccc(-c2nnn3c2COC(CNCC2CC2)C3)cc1` (centres undefined): the INHIBITION is 14.48%.
Take `CC(C)c1ccc(CN2C(=O)C3(CCNCC3)Nc3ccccc32)cc1`: the INHIBITION is listed as 6.72%.
For the compound `CCOc1ccc(SCCNS(=O)(=O)CC)cc1`, the INHIBITION is listed as 20.15%.
For the compound `CCOCCC(=O)N1CCCCC1CCn1cccn1` (centres undefined), the INHIBITION is reported as 30.25%.
`NC(=O)C1CN(C(=O)C2(c3ccc(F)cc3F)CCCC2)CCO1` (centres undefined): the INHIBITION stood at 56.49%.
Turning to `Cc1ccc(O)c(CNCC2CCCN2c2cccnn2)n1` (centres undefined), the INHIBITION worked out at 24.88%.
For `c1c(CN2CCCC2)nc2n1CCN(CC1CC1)C2`, the INHIBITION was -33.57%.
Regarding `OC1(CN2CCOC(Cn3cccn3)C2)CCCCC1` (centres undefined), the INHIBITION is -1.88%.
In the case of `c1coc(-c2nc(CN3CCn4c(nnc4C4CC4)C3)cs2)c1`, the INHIBITION turned out to be 39.65%.
On to `COc1ccc(S(=O)(=O)NCCCc2nnc3nc(C)cc(C)n23)cc1`, for which the INHIBITION turned out to be 12.7%.
With `O=C(c1ccc2ccccc2c1)C1CCCN(C(=O)Cn2cncn2)C1` (centres undefined), the INHIBITION turned out to be 25.9%.
For `Cc1cc(C(=O)N2CCCC(Cn3cc(C4CC4)nn3)C2)nc(C)n1` (centres undefined), the INHIBITION is reported as 15.27%.
Regarding `CN1CCN(Cc2ccccc2Oc2ccc(C(N)=O)cn2)CC1`, the INHIBITION is recorded as 8.73%.
Consider `O=C(Cc1cccs1)NCC1(O)CCSC1` (centres undefined), for which the INHIBITION came to -2.22%.
With `Cc1n[nH]c(C2CN(C(=O)c3ccc4c(c3)COC4)CCO2)n1` (centres undefined), the INHIBITION is on record as 67.28%.
In the case of `CN(CC1Cc2ccccc2CN1C)c1nc(N)nc2c1CCNCC2` (centres undefined), the INHIBITION came to 52.98%.
Turning to `CCC1=N[C@@]2(CC[C@@H]3CN(S(=O)(=O)CC(C)C)C[C@@H]32)C(=O)N1CC`, the INHIBITION is 47.53%.
On to `O=C(C1CC1)N1CCCC1C1CCN(Cc2ccccc2)CC1` (centres undefined), for which the INHIBITION is 53.86%.
For `CN(Cc1nc(CC2CC2)no1)CC1Cc2ccccc2O1` (centres undefined), the INHIBITION stood at 44.37%.
For `O=C(O)c1cc(S(=O)(=O)Nc2cccc3c2OCCO3)c(Cl)cc1F`, the INHIBITION was found to be -47.76%.
Take `COCCNC(=O)NC1(c2ccccc2F)CC1`: the INHIBITION was found to be 54.49%.
For the compound `O=C1CCC2(CCC(NC3CCOC3)CC2)N1Cc1ccccc1` (centres undefined), the INHIBITION is on record as 35.34%.
Turning to `CC[C@@H]1N(Cc2ccc(F)cc2)CCC[C@]12CCC(=O)N2C`, the INHIBITION is reported as 25.46%.
As to `Cc1cc(C)c(CNC(=O)N2CCN(c3ccccn3)CC2)c(=O)[nH]1`, the INHIBITION worked out at 7.64%.
As to `COc1ccc(CCNC(=O)N2CCCC(c3nncn3C)C2)cc1` (centres undefined), the INHIBITION was 55.45%.
For the compound `CCCOCC(=O)NS(=O)(=O)c1ccc2c(c1)OCCCO2`, the INHIBITION is reported as -16.42%.
With `COCc1nnc(-c2cccc(C(=O)OC(C)C)c2)o1`, the INHIBITION was determined as 33.9%.
On to `COC[C@H]1CC[C@H]2[C@H](CCN2C(=O)c2ccncc2F)O1`, for which the INHIBITION turned out to be 39.51%.
For the compound `COc1cccc(-c2cc(NCCO)nc3[nH]ccc23)n1`, the INHIBITION came out at 0.51%.
Regarding `CCN(CC)C(=O)CSc1sc2c(O)cc(=O)[nH]c2c1C(N)=O`, the INHIBITION stood at -56.02%.
As for `COc1ccc(C)cc1Nc1nc2c(C)nn(C)c2c(=O)n1C`, the figure is -103.52%; as for `Cc1noc(C)c1CN1CC[C@@H]2O[C@@H](COCC(C)C)CC[C@@H]21`, 13.87%; as for `CCO[C@H]1CO[C@@]2(CCN(Cc3ccc4c(c3)OCO4)C2)C1`, -23.42%.
As for `COc1cccc(CN2CCCC(c3nn(C)c4nccnc34)C2)c1` (centres undefined), the figure is 22.81%.
With `CN(C)C(=O)CN(C)C(=O)c1cnc(Cc2ccc(F)cc2)s1`, the INHIBITION is recorded as 52.08%.
For the compound `NS(=O)(=O)c1ccc(F)c(C(=O)NCCSc2ccccn2)c1`, the INHIBITION worked out at 32.97%.
On to `CCCC(=O)Nc1ccc2c(c1)C1(CCOCC1)CN2CCOC`, for which the INHIBITION was 39.44%.
For the compound `Cc1cc(-c2nc(-c3ccccn3)nn2C2CCN(C)CC2)nc(C)n1`, the INHIBITION is reported as 14.19%.
Turning to `CCn1cc2c(n1)CN(Cc1ccncc1)CC2COCC1CC1` (centres undefined), the INHIBITION amounted to 14.94%.
Consider `O=C(COC1CCCCC1)N1CCCC(n2ccnc2)C1` (centres undefined), for which the INHIBITION came to -0.13%.
In the case of `CCS(=O)(=O)N1Cc2c(Cn3ccnc3)nn(C(C)C)c2C1` it was 3.72%.
`CC(C)c1nc(C2CCCN2C(=O)c2cnc[nH]2)no1` (centres undefined): the INHIBITION stood at -66%.
For `O=C(c1cnc(O)cc1O)N1CCCC(CCc2ccccc2F)C1` (centres undefined), the INHIBITION is given as 29.41%.
With `Cc1cnn(CCNCc2nc(-c3ccccn3)no2)c1`, the INHIBITION is listed as 13.36%.
As for `Cc1cc(NCCCNS(C)(=O)=O)nc2ccccc12`, the INHIBITION was 20.88%.
For `Cc1ccc(CC(=O)N2CCCC(c3cc(C(N)=O)[nH]n3)C2)cn1` (centres undefined), the INHIBITION is listed as 14.53%.
Regarding `CSCc1cccc(NC(=O)N2CCC(N3CC=CC3)C2)c1` (centres undefined), the INHIBITION was -18.09%.
For `Cc1cccc(NC(=O)c2ccc(-n3cncn3)nn2)n1`, the INHIBITION amounted to 55.73%.
On to `CN(C)C1CCCN(C(=O)NCCC(C)(C)C)C1` (centres undefined), for which the INHIBITION was 28.95%.
Consider `Cc1occc1C(=O)N1Cc2nccn2CC(CN2CCOCC2)C1` (centres undefined), for which the INHIBITION is on record as 25.86%.
As for `Cc1ccncc1NC(=O)C1CSc2ncc(C)c(=O)n2C1` (centres undefined), the INHIBITION is on record as 13.95%.
As for `CC(C)N1CCC(c2n[nH]cc2S(C)(=O)=O)CC1`, the INHIBITION is 53.59%.
As for `CC(C)N1CCOCC2(CCN(c3cnccn3)CC2)C1`, the INHIBITION was -10.43%.
In the case of `Cc1cc(C(=O)NCCc2c(C)nn(C)c2C)nc(N2CCCCC2)n1` it was 52.82%; in that of `Cc1cnc(N2CCc3ncnc(N4CCN(C)CC4)c3CC2)nc1`, 17.57%.
As for `Cn1c(C2CC2)nc2c1CCN(Cc1nc3ccccc3s1)C2`, the figure is 14.59%.
As to `COC(=O)c1cc(C2CC2)nc2c(Cl)cnn12`, the INHIBITION stood at 70.37%.
Turning to `CC(=O)N1CCC(NC(C)c2cnn(-c3ccc(F)cc3F)c2C)CC1` (centres undefined), the INHIBITION was 79.21%.
With `CC(NC(=O)NCCCN1CCc2ccccc2C1)c1nncn1C` (centres undefined), the INHIBITION is reported as 10.53%.
As for `O=C(c1cnccn1)N1CCOCC2(CCN(C3CCOCC3)C2)C1` (centres undefined), the figure is 26.14%.
For the compound `COC(=O)CC(NC(=O)c1ccccc1OC)c1cccs1` (centres undefined), the INHIBITION is recorded as 53.58%.
Regarding `Cc1nc(C)c(C(=O)Nc2cccc(CN3CCC(CO)CC3)c2)o1`, the INHIBITION stood at -8.84%.
Regarding `Cc1nc(NCCSc2nnc(C)s2)c2cccnc2n1`, the INHIBITION is listed as 21%.
With `Fc1cc(Cl)cnc1N1CCCC(c2nccn2Cc2ccccn2)C1` (centres undefined), the INHIBITION is listed as 3.97%.
Regarding `CCS(=O)(=O)N1CCc2ccc(NC(=O)Nc3cccc(SC)c3)cc21`, the INHIBITION stood at 47.4%.
As for `O=C(C1CC(F)(F)C1)N1C[C@@H]2CN(CC3CC3)CCO[C@@H]2C1`, the INHIBITION was -14.21%.
In the case of `O=C([C@@H]1C[C@@H]2CCN(C3CCOCC3)C[C@@H]2O1)N1CCCC1` it was 65.26%; in that of `c1ccc(CN2CC[C@]3(C[C@@H](Oc4ccccn4)CO3)C2)nc1`, 8.1%; in that of `CC(=O)NCCNC(=O)C1(Oc2cccnc2C)CCNCC1`, 53.19%.
For the compound `c1cc(CNCc2ccc3c(c2)CCO3)cc(N2CCOCC2)n1`, the INHIBITION amounted to 57.82%.
Turning to `Cc1ccc(CN2CCOC(C)(c3cnn(C)c3)C2)cc1` (centres undefined), the INHIBITION was 21%.
As for `CCc1noc(CN(Cc2cccs2)C2CC2)n1`, the figure is 7.85%.
Consider `O=C(CC1CN(Cc2ccccc2)CCO1)Nc1ccsc1` (centres undefined), for which the INHIBITION is listed as 19.53%.
